# Test system: wheat germ agglutinin (Triticum aestivum), Alexa647-labelled
# Test: Alexa647-WGA lectin binding to printed small molecules – biochemical, small-molecule microarray, 635/667 nm fluorescence, artefact control for SMM control-protein annotation, profiling panel (AID 1140);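 also: score merges 667 nm feature emission with signal to noise over triplicate slides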
# Settings: WGA-A647 binding, 635 nm fluorescence, higher = more signal
row,SMILES,composite z-score
1,C=CCN1C(=O)[C@@]2(Cc3ccccc31)N=C(c1ccc(OCCCO)cc1)O[C@H]2c1ccccc1,0.495
2,CN(C)CCCCCCNC(=O)[C@H]1C[C@H]2C(=O)N[C@@H](CCCCN)C(=O)N2[C@H]1c1cccc(OCCO)c1,1.64
3,COc1cc2c(cc1OC)CN(C(=O)[C@H]1[C@@H]3C(=O)O[C@@H](c4ccccc4)[C@@H](c4ccccc4)N3[C@@H](c3ccc(O)cc3)[C@]13C(=O)Nc1ccccc13)CC2,0.115
4,C=CC1(C(=O)OC)CC=C(C(=O)OC)CC1 (stereo unspecified),0.184
5,CCCC=C(CCC)[C@@H](NC(=O)c1cccs1)c1ccc(C(F)(F)F)cc1,0.83
6,C=CCNC(=O)[C@@H]1[C@H]2C(=O)O[C@H](c3ccccc3)[C@H](c3ccccc3)N2[C@H](c2ccccc2OCCO)[C@@]12C(=O)N(C(=O)OCCOC)c1ccccc12,0.478
7,COC(=O)C[C@H]1O[C@]2(C(=O)N(C)c3ccccc32)[C@@H](C)[C@@H]1[Si](C)(C)F,-0.0572
8,C=CCOC(=O)[C@@H]1[C@H]2C(=O)O[C@H](c3ccccc3)[C@H](c3ccccc3)N2[C@H](c2ccc(OCCOC(=O)[C@@H]3C[C@@H]4C(=O)NCC(=O)N4[C@@H]3c3ccc(O)cc3)cc2)[C@@]12C(=O)Nc1ccc(I)cc12,0.86
9,COc1ccc(CCNC(=O)[C@@]2(C)c3ccccc3C(=O)N(C(C)C)[C@H]2c2ccc(CO)cc2)cc1,0.544
10,C=C(CC1([C@@H](NP(=O)(c2ccccc2)c2ccccc2)[C@H]2C[C@@H]2CCCC)CC1)c1ccccc1,0.729
11,COC(=O)[C@H](Cc1ccccc1)N1CC2=C[C@@H](C3CC3)n3c(=O)n(C)c(=O)n3[C@H]2[C@@H]1[C@@H](O)Cc1ccccc1,0.0263
12,C=C(/C(=C/C[C@H](OC(C)=O)c1ccc(CO)o1)c1cc(C(=O)OC)ccc1OC)C(C)C,-1.24
13,[N-]=[N+]=Nc1ccccc1[C@H]1OC(c2ccc(OCCCO)cc2)=N[C@@]1(CCS(=O)(=O)c1ccccc1)C(N)=O,1.21
14,COc1cc2c(cc1OC)CN(C(=O)[C@@H]1[C@H]3C(=O)O[C@H](c4ccccc4)[C@H](c4ccccc4)N3[C@H](c3ccccc3OCCO)[C@@]13C(=O)Nc1ccc(C#CCCO)cc13)CC2,0.988
15,C[N+](C)(C)CCCCNC(=O)[C@@H]1C[C@@H]2C(=O)N[C@@H](Cc3ccccc3)C(=O)N2[C@@H]1c1cccc(OCCO)c1,-1.02
16,COCCOC(=O)N1C(=O)[C@@]2(c3cc(C#CCC(C(=O)OC)C(=O)OC)ccc31)[C@H](C(=O)Nc1nc3ccccc3s1)[C@H]1C(=O)O[C@H](c3ccccc3)[C@H](c3ccccc3)N1[C@@H]2c1ccccc1OCCO,1.2
17,CCC[C@@H]1C[C@@]1(CCC)[C@@H](NS(=O)(=O)c1cccc2cccnc12)c1ccc(Cl)cc1,0.701
18,C=CCNC(=O)[C@@H]1[C@H]2C(=O)O[C@H](c3ccccc3)[C@H](c3ccccc3)N2[C@H](c2ccc(O)cc2)[C@@]12C(=O)N(C(=O)OCCOC)c1ccc(C#CCNC(N)=O)cc12,0.834
19,COCCOC(=O)N1C(=O)[C@@]2(c3cc(C#CCCO)ccc31)[C@H](C(=O)N1CCCCCCC1)[C@H]1C(=O)O[C@H](c3ccccc3)[C@H](c3ccccc3)N1[C@@H]2c1ccc(OCCO)cc1,1.35
20,COC(=O)[C@@]1(CCC(=O)OC(C)(C)C)N=C(c2ccc(OCCCO)cc2)O[C@H]1c1ccccc1N=[N+]=[N-],0.658
21,CCCCCN1CC=CC23O[C@@H]4/C=C\CCC(C)OC(=O)C4[C@H]2C(=O)N(C(C)CO)[C@@H]3C1=O (stereo partly specified),-0.721
22,Cc1ccc(S[C@]2(C(=O)NC3CC3)CC(=O)N(Cc3ccccc3)[C@@H]2c2ccc(CO)cc2I)cc1,-0.567
23,O=C1NC(=O)C2C1C=CC(C(O)c1cccs1)N2Nc1ccc(Cl)cc1Cl (stereo unspecified),0.22
24,C=CCC(OC(C)=O)[C@@H]1[C@@H](N(Cc2ccc(-c3ccccc3)cc2)C(=O)c2cccc3ccccc23)c2cc(OCCCO)ccc2N1C(=O)c1ccc(-c2ccccc2)cc1 (stereo partly specified),0.556
25,CCOC(=O)C[C@H]1[C@H](OC(=O)c2ccc(C(=O)c3ccccc3)cc2)[C@@H](NC(=O)c2ccccc2)c2cc(OCCCO)ccc2N1C(=O)c1ccc2ccccc2n1,0.324
26,COc1cc2c(cc1O)C(C1CC1)N(Cc1sc3ccccc3c1Cl)CC2 (stereo unspecified),0.402

# Source: PubChem BioAssay
